# Source: PubChem BioAssay (NCI)
# Compounds without any hit were thinned out: in the full panel of roughly 83,000, 20% have a hit.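 A percent growth of 40 corresponds to 60% growth inhibition; 0 means no net growth; -100 means all cells died. Active threshold: below 10.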 Values without a mark were called inactive. Active and inactive are the calls of the source.
# Tested on: NCI-H226 lung
# Assay: NCI-60 one-dose screen, 48 h (100 = growth as untreated, 0 = no growth, -100 = all killed)
# Details: 10 µM unless noted
row,SMILES,growth
1,Cc1nn(-c2ccccc2)c(Cl)c1/C=C/C(=O)c1ccc(F)cc1,85.8%
2,COc1cc2oc(-c3cccc(C(=O)Nc4ccc(Br)cc4)c3)cc(=O)c2c(OC)c1OC,10.7%
3,CC1=C(C(=O)/C=C/c2c[nH]c3ccccc23)C(c2ccccc2)NC(=S)N1 (stereo not drawn),80.4%
4,CCCCCN1C=C/C(=C\C(=O)N(C)c2ccc(Oc3ccccc3)cc2)c2ccccc21,79.1%
5,Cn1cc(-c2nc(-c3c[nH]c4c(Cl)nccc34)cs2)c2cc(Br)ccc21,81.4%
6,COc1ccc(/C=C2\Oc3cc(OCCCN4CCCCC4)ccc3C2=O)cc1OC,90%
7,Cc1cc2nc3c4cc(C=O)ccc4n(CCN(C)C)c3nc2cc1C,-3.6% (active)
8,S=c1cc(S)c2cc(Br)ccc2[nH]1,83.9%
9,O=C(/C(=C\c1ccc([N+](=O)[O-])cc1)S(=O)Cc1ccc(Cl)cc1)c1ccc(Cl)cc1 (stereo not drawn),92.9%
10,COc1cc(CC(=O)c2ccc(O)c(OC)c2)ccc1O,81.9%
11,O=C(NCCc1ccccc1)Nc1ccc2cc3ccc(NC(=O)NCCc4ccccc4)cc3nc2c1,88.7%
12,C=C(C)[C@@H]1CC[C@]2(C(=O)N3CCN(C)CC3)CC[C@]3(C)[C@H](CC[C@@H]4[C@@]5(C)C/C(=C/c6cccnc6)C(=O)C(C)(C)[C@@H]5CC[C@]43C)[C@@H]12,72.7%
13,COc1cc2nc(-c3ccc(Cl)cc3)cc(OCCCN3CCC(O)CC3)c2cc1OC,3.82% (active)
14,O=S(=O)(NCCNc1nccc(-c2c(-c3cccc(O)c3)nc3occn23)n1)c1ccccc1,104%
15,NC(=NCCCOc1ccc(F)cc1)Nc1ccc(Cl)cc1,65.7%
16,C#Cc1cccc(NC(=O)c2cccc(NC(=O)CCl)c2)c1,-32% [8.25 µM] (active)
17,CCN1Cc2nc3sc(C)c(C)c3c(=O)n2C=C1C,77.8%
18,O=C1Nc2cc(-c3cccc([N+](=O)[O-])c3)ccc2/C1=C/c1ccc[nH]1,50.6%
19,C[C@H]1[C@H](C)CC[C@]2(C(=O)NCC#CCN3CCN(C)CC3)CC[C@]3(C)C(=CC[C@@H]4[C@@]5(C)Cc6c([nH]c7ccccc67)C(C)(C)[C@@H]5CC[C@]43C)[C@H]12,100%

row,SMILES,growth
1,COc1cc(/C=C/c2cc(O)c(C(C)=O)c(O)c2)cc2c1O[C@]1(C)CC[C@@H](O)C(C)(C)[C@H]1C2,89%
2,N#CC1=C(N)Oc2c(cnn2-c2ccc([N+](=O)[O-])cc2[N+](=O)[O-])C1c1ccccc1 (stereo not drawn),97%
3,COc1ccc(C(=O)c2cc(C)c(OC)c(C)c2)c(OC)c1N(C(=O)CCl)C(=O)CCl,7.88% (active)
4,CCC(=O)Oc1ccc(/C(=C(\C)c2ccccc2)c2ccc(OCCN3CCCCC3)cc2)cc1,82.9%
5,Cc1ccc(NC(=O)c2cc(-c3nc4ccccc4s3)c(=O)n(NS(=O)(=O)c3ccc(Cl)cc3)c2N)cc1,80.6%
6,O=C1Nc2ccc(F)cc2/C1=C\c1c(-c2ccccc2)nc2ccccn12,91.5%
7,O=C(NO)c1ccc(-n2nc(-c3ccccc3)c3ccccc32)cc1,56.4%
8,O=C1Nc2ccccc2/C1=C\c1c(-c2ccc(F)cc2)nc2ccccn12,79.2%
9,Oc1cccc(CCc2ccc(Oc3cc(CCc4cccc(O)c4)cc(O)c3O)cc2)c1,84.4%
10,CCCCCCCC(=O)OCC/C=C/C1OC1C1OC(=O)/C=C\C=C\C(=O)N(C(C)=O)C(=O)/C=C(/C)CCC2OC2C1OC(=O)NC(C)=O (stereo not drawn),81.1%
11,Cc1ccc(NS(=O)(=O)c2ccc(-c3cnc(C4CC4)o3)cc2)cc1C(F)(F)F,77.9%
12,CNC(=O)c1cncc(Cn2nc(C)c(NC(=O)c3ccc(COc4ccc(C(F)(F)F)cc4C)cc3)c2C)c1,58.1%
13,Cc1cc(C)c(S(=O)(=O)Oc2ccccc2[N+](=O)[O-])c(C)c1,60%
14,C=C1C(=O)O[C@H]2[C@H]1CC/C(CNC(=O)C(C)c1ccc(CC(C)C)cc1)=C\CC[C@@]1(C)O[C@@H]21 (stereo partly drawn),75.1%
15,NC(=S)N1N=C(c2ccccc2)CC1c1cn(-c2ccccc2)nc1-c1ccc(OCc2ccccc2)cc1 (stereo not drawn),98.4%
16,CN1CCN(C(=O)[C@]23CCC(C)(C)C[C@H]2C2=CC[C@@H]4[C@@]5(C)C/C(=C/c6cccnc6)C(=O)C(C)(C)[C@@H]5CC[C@@]4(C)[C@]2(C)CC3)CC1,79.7%
17,O=C1Nc2cc(-c3cccc(O)c3)ccc2/C1=C/c1ccc[nH]1,73.9%
18,COc1ccc(/C=C/c2nc(Nc3ccc(S(=O)(=O)NC(C)=O)cc3)c3ccccc3n2)cc1,84%
19,CCNC(=O)Oc1ccc(/C(=C(\C)c2ccccc2)c2ccc(OCCN3CCCCC3)cc2)cc1,92.2%
